According to article PMC7862700, “An all-to-all approach to the identification of sequence-specific readers for epigenetic DNA modifications on cytosine”:

Legend:
Assay in all cases: DAPPL (digital affinity profiling via proximity ligation, sequencing); 10 mM Tris-HCl pH 7.5, 50 mM NaCl, 1 mM DTT, 4% glycerol, room temperature, 30 min; GST-TFs on glutathione beads, 16-mer random dsDNA library, 0.1% formaldehyde crosslink after washing; high values mean tight binding
Settings in all cases: protein: recombinant; tags: N-terminal GST; dsDNA, one strand shown
FLI1 = target: T1, FLI1 (Homo sapiens, UniProt Q01543 1-452)
T1 sequence: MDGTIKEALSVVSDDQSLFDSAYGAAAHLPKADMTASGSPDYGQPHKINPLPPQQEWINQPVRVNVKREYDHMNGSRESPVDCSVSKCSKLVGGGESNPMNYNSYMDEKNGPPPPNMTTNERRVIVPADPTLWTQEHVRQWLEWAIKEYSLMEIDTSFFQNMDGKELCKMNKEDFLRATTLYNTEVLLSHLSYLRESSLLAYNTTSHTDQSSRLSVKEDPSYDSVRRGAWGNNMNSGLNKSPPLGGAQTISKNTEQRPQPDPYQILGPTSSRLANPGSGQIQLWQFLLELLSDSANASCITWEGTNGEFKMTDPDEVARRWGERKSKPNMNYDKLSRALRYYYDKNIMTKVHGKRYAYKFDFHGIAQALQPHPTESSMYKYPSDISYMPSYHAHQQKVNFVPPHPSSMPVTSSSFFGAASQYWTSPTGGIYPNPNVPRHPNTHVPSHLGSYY
In short: (§1)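 Each value of binding signal is a hexamer's read frequency for a factor divided by the same hexamer's frequency in the tag-only sample. Barcoded, bead-captured GST fusions of human transcription factors made in yeast were pooled with that sample and incubated with 200 nmole of a random double-stranded 16-mer DNA library in Tris/NaCl/DTT/glycerol buffer at room temperature for 30 min. Washing, 0.1% formaldehyde crosslinking, proximity ligation, PCR and Illumina NextSeq500 sequencing followed.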

ELK1 = target: T2, ELK1 (Homo sapiens, UniProt P19419 1-428)
T2 sequence: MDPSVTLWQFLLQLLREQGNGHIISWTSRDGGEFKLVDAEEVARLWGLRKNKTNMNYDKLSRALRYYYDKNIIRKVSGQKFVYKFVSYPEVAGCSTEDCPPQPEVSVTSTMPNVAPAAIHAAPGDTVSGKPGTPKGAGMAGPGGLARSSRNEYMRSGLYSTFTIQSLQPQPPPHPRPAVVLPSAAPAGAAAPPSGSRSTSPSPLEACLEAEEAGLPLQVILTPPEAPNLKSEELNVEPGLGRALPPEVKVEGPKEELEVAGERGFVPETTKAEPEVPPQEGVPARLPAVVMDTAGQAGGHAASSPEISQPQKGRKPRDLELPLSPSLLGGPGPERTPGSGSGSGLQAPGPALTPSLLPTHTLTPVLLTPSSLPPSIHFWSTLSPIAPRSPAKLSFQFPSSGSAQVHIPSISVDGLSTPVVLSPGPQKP
In short: as §1

GABPA = target: T3, GABPA (Homo sapiens, UniProt Q06546 1-454)
T3 sequence: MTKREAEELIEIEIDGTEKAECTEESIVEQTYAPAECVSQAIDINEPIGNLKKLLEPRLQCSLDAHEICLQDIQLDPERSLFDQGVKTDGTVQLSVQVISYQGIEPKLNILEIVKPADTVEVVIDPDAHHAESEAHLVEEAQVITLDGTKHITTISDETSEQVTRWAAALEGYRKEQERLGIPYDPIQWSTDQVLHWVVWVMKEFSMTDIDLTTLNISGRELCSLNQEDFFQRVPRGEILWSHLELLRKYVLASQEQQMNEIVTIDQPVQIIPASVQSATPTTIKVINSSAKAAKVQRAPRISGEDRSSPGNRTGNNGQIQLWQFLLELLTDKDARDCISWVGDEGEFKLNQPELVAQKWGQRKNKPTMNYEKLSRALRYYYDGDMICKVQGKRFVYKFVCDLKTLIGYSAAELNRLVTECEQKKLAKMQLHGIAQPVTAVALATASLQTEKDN
In short: as §1

ERG = target: T4, ERG (Homo sapiens, UniProt P11308 1-479)
T4 sequence: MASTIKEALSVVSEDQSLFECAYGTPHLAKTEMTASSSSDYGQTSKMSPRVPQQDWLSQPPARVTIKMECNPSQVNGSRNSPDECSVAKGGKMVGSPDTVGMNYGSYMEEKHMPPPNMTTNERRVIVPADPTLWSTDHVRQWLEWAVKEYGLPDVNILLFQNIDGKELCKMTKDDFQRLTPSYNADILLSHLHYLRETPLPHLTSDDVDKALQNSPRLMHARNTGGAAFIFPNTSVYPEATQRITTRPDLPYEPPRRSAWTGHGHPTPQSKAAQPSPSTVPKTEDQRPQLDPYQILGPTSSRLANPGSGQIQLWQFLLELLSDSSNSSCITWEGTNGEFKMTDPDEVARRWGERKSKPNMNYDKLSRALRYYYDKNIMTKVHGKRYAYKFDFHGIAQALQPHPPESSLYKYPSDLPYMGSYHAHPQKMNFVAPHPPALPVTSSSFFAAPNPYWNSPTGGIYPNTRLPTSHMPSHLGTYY
In short: as §1

ELF1 = ELF1 (Homo sapiens, UniProt P32519 1-619)
In short: as §1

EHF = target: T5, EHF (Homo sapiens, UniProt Q9NZC4 1-300)
T5 sequence: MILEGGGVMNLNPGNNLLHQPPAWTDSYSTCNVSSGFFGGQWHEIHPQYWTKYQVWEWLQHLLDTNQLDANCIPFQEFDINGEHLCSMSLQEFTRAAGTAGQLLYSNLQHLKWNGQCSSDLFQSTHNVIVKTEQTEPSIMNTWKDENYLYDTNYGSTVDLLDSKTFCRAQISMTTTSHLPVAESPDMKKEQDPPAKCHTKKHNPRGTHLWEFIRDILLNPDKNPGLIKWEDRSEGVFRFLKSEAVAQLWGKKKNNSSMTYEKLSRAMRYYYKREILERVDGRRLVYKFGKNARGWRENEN
In short: as §1

SPI1 [1] = target: SPI1 (Homo sapiens, UniProt P17947 1-270)
In short: as §1

SPIB = SPIB (Homo sapiens, UniProt Q01892 1-262)
In short: as §1

ELK3 = target: T6, ELK3 (Homo sapiens, UniProt P41970 1-407)
T6 sequence: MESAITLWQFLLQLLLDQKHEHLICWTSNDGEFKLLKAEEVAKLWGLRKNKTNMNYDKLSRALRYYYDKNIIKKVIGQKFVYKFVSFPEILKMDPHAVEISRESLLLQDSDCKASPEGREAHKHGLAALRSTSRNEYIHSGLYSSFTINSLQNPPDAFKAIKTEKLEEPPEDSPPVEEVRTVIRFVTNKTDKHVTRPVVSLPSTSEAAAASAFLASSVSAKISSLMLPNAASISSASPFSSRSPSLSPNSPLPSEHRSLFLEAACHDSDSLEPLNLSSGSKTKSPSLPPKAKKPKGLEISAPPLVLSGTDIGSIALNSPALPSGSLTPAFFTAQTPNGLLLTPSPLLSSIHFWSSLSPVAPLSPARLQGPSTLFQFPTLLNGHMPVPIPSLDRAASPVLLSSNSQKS
In short: as §1

SPI1 [2] = target: SPI1 (Homo sapiens, UniProt P17947 1-270); remark: listed apart in the source
In short: as §1

Sequence of ELF1 (P32519 whole entry): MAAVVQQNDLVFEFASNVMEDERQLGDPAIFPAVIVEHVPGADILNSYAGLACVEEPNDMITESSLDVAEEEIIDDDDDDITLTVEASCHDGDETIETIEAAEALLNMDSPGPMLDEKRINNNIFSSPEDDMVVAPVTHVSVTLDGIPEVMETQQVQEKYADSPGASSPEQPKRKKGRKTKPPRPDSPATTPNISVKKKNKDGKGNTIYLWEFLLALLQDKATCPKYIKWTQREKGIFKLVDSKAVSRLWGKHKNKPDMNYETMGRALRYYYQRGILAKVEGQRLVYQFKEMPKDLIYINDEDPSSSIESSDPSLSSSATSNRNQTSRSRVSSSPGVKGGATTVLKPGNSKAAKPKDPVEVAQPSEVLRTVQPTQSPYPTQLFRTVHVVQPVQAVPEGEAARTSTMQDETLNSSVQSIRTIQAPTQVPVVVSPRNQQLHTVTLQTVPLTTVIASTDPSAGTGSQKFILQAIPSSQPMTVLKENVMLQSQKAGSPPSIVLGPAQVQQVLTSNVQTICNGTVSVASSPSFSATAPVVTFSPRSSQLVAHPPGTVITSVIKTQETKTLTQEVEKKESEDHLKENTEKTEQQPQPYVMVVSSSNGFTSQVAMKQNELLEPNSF
Sequence of SPIB (Q01892 whole entry): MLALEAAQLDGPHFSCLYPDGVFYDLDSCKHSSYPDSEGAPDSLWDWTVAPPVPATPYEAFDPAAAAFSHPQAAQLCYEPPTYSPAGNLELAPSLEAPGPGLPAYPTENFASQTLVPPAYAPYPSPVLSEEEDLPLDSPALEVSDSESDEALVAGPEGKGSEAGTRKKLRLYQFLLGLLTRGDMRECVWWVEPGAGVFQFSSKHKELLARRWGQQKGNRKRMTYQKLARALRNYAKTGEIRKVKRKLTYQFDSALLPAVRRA

Sequence	binding signal (FLI1)	binding signal (ELK1)	binding signal (GABPA)	binding signal (ERG)	binding signal (ELF1)	binding signal (EHF)	binding signal (SPI1 [1])	binding signal (SPIB)	binding signal (ELK3)	binding signal (SPI1 [2])
CTTCCG	7.32 fold enrichment (6-mer frequency, TF over GST control)	8.14 fold enrichment (6-mer frequency, TF over GST control)	6.76 fold enrichment (6-mer frequency, TF over GST control)	8.96 fold enrichment (6-mer frequency, TF over GST control)	7.37 fold enrichment (6-mer frequency, TF over GST control)	7.93 fold enrichment (6-mer frequency, TF over GST control)	9.8 fold enrichment (6-mer frequency, TF over GST control)	7.71 fold enrichment (6-mer frequency, TF over GST control)	9.13 fold enrichment (6-mer frequency, TF over GST control)	–
TGTTTC	1.91 fold enrichment (6-mer frequency, TF over GST control)	1.85 fold enrichment (6-mer frequency, TF over GST control)	1.59 fold enrichment (6-mer frequency, TF over GST control)	1.97 fold enrichment (6-mer frequency, TF over GST control)	1.8 fold enrichment (6-mer frequency, TF over GST control)	1.79 fold enrichment (6-mer frequency, TF over GST control)	–	1.74 fold enrichment (6-mer frequency, TF over GST control)	1.61 fold enrichment (6-mer frequency, TF over GST control)	1.69 fold enrichment (6-mer frequency, TF over GST control)
TACTAT	1.5 fold enrichment (6-mer frequency, TF over GST control)	1.24 fold enrichment (6-mer frequency, TF over GST control)	1.44 fold enrichment (6-mer frequency, TF over GST control)	1.33 fold enrichment (6-mer frequency, TF over GST control)	1.31 fold enrichment (6-mer frequency, TF over GST control)	1.39 fold enrichment (6-mer frequency, TF over GST control)	–	1.42 fold enrichment (6-mer frequency, TF over GST control)	1.24 fold enrichment (6-mer frequency, TF over GST control)	1.3 fold enrichment (6-mer frequency, TF over GST control)
TTAACG	1.12 fold enrichment (6-mer frequency, TF over GST control)	1.17 fold enrichment (6-mer frequency, TF over GST control)	1.21 fold enrichment (6-mer frequency, TF over GST control)	1.17 fold enrichment (6-mer frequency, TF over GST control)	1.23 fold enrichment (6-mer frequency, TF over GST control)	1.15 fold enrichment (6-mer frequency, TF over GST control)	–	1.26 fold enrichment (6-mer frequency, TF over GST control)	1.32 fold enrichment (6-mer frequency, TF over GST control)	1.26 fold enrichment (6-mer frequency, TF over GST control)
TACCAC	1.2 fold enrichment (6-mer frequency, TF over GST control)	1.32 fold enrichment (6-mer frequency, TF over GST control)	1.18 fold enrichment (6-mer frequency, TF over GST control)	1.17 fold enrichment (6-mer frequency, TF over GST control)	1.32 fold enrichment (6-mer frequency, TF over GST control)	1.23 fold enrichment (6-mer frequency, TF over GST control)	–	1.26 fold enrichment (6-mer frequency, TF over GST control)	1.14 fold enrichment (6-mer frequency, TF over GST control)	1.24 fold enrichment (6-mer frequency, TF over GST control)
GCTAAA	1.06 fold enrichment (6-mer frequency, TF over GST control)	1.12 fold enrichment (6-mer frequency, TF over GST control)	1.07 fold enrichment (6-mer frequency, TF over GST control)	1.07 fold enrichment (6-mer frequency, TF over GST control)	1.08 fold enrichment (6-mer frequency, TF over GST control)	1.06 fold enrichment (6-mer frequency, TF over GST control)	–	1.14 fold enrichment (6-mer frequency, TF over GST control)	1.04 fold enrichment (6-mer frequency, TF over GST control)	1.16 fold enrichment (6-mer frequency, TF over GST control)
ATCCTT	1.72 fold enrichment (6-mer frequency, TF over GST control)	1.62 fold enrichment (6-mer frequency, TF over GST control)	1.64 fold enrichment (6-mer frequency, TF over GST control)	1.78 fold enrichment (6-mer frequency, TF over GST control)	1.6 fold enrichment (6-mer frequency, TF over GST control)	1.68 fold enrichment (6-mer frequency, TF over GST control)	–	1.67 fold enrichment (6-mer frequency, TF over GST control)	1.68 fold enrichment (6-mer frequency, TF over GST control)	1.7 fold enrichment (6-mer frequency, TF over GST control)
CTCAAC	1.25 fold enrichment (6-mer frequency, TF over GST control)	1.32 fold enrichment (6-mer frequency, TF over GST control)	1.33 fold enrichment (6-mer frequency, TF over GST control)	1.24 fold enrichment (6-mer frequency, TF over GST control)	1.26 fold enrichment (6-mer frequency, TF over GST control)	1.18 fold enrichment (6-mer frequency, TF over GST control)	–	1.19 fold enrichment (6-mer frequency, TF over GST control)	1.28 fold enrichment (6-mer frequency, TF over GST control)	1.18 fold enrichment (6-mer frequency, TF over GST control)
